Compounds with a hit are over-represented: about 7.2% of the library has one in this group of screens.
Marburg entry inh – inhibitors of Marburg virus binding or cell entry; Potency, µM (titrated, usually from 37.8 µM), for inactives: top-dose activity change, negative = inhibition, usual class: inhibitors; AID 540276; 1.8% of 300,000 active; Marburg virus pseudotyped entry inhibition, cell reporter; calls by dose curve; tested in HEK293 cells; also: % is scaled to controls: 0 for no effect and ±100 for the full control effect
Lassa entry inh – inhibitors of Lassa virus binding or cell entry; Lassa virus pseudotype entry inhibition, cell reporter; Potency, µM (series often up to 37.9 µM), inactives show top-dose activity change, negative = inhibition, usual class: inhibitors; 1.2% of 300,000 active; AID 540256; calls by dose curve; tested in HEK293 cells; also: % is scaled to controls: 0 for no effect and ±100 for the full control effect; nearly all actives have a fitted effect of over 50% in size
Sm TGR block – S. mansoni TGR enzyme inhibition | 3% of 360,000 active | AID 485364 | Potency, µM (series often up to 114 µM), without a hit: top-dose activity change, negative = inhibition, hits mostly inhibitors | Q962Y6 | purified TGR, DTNB reduction, TNB absorbance 405 nm; also: % is scaled to controls: 0 for no effect and ±100 for the full control effect; nearly all actives have a fitted effect of over 60% in size
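First, TGR (20 nM dispensed) and NADPH were mixed with compound. Second, a 15 min room-temperature incubation followed. Third, further NADPH and then DTNB were added to start the reaction. Finally, TNB absorbance was monitored kinetically.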
RE007 growth inh – less growth of the S. pombe RE007 Vpr strain | S. pombe RE007 Vpr strain, BacTiter-Glo ATP luminescence, 24 h | Potency, µM (series often up to 92.2 µM), for inactives: top-dose activity change, negative = less growth, usual class: inhibitors | 0.21% of 360,000 active; active = well fitted falling curve with a large enough effect; inconclusive = small, poorly fitted or top-dose-only effect; inactive = no such curve, though single readings can be large or run the other way; also: % is scaled to controls: 0 for no effect and ±100 for the full control effect; nearly all actives have a fitted effect of over 50% in size
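Fission yeast RE007 carrying one integrated HIV-1 vpr copy, seeded at OD 0.01 in PMG+AL medium with 23 nL pinned compound. Grown 24 h at 30 degrees; viability read by BacTiter-Glo luminescence after 5 min.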
HCV inhibitor – HCV inhibition; Huh7.5.1 HCVcc-Cre infection, luciferase reporter, 44 h; Potency, µM (top dose mostly 41.8 µM), without a hit: at the highest dose activity change, negative = inhibition, usual class: inhibitors; 3.4% of 340,000 active; also: % is scaled to controls: 0 for no effect and ±100 for the full control effect
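Cells seeded at 1,000/well and cultured 4 h, then compounds added followed by HCVcc-Cre virus (~0.5 moi). After 44 h further culture, luciferase substrate was added, plates held 15 min at room temperature, and luminescence read for 15 sec.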
FMDV antiviral – blocks foot and mouth disease virus. FMDV antiviral cell-based qHTS. Potency, µM (top dose mostly 57.9 µM), for the others: top-dose activity change, negative = inhibition, most hits filed as inhibitors. 1.2% of 410,000 active. AID 1159524; calls by dose curve; tested in HEK293T cells; also: read-out not given here; % is scaled to controls: 0 for no effect and ±100 for the full control effect; nearly all actives have a fitted effect of over 45% in size
HCV confirm – confirmation of hepatitis C virus inhibitors | HCVcc-Cre infectious virus cell assay, luciferase, inhibition | 78% of 640 active | Potency, µM (top dose mostly 41.8 µM), without a hit: at the highest dose activity, negative = inhibition, hits mostly inhibitors | shares compounds with HCV inhibitor; also: nearly all actives have a fitted effect of over 80% in size
HCV host tox – host cell cytotoxicity counter-screen for HCV inhibitors | shares compounds with HCV inhibitor | HCV host cell line cytotoxicity counterscreen | Potency, µM (doses to about 41.8 µM), without a hit: at the top dose activity change, negative = cytotoxicity, most hits filed as inhibitors | 22% of 640 active;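 also: 44 h compound exposure; % is scaled to controls: 0 for no effect and ±100 for the full control effect; nearly all actives have a fitted effect of over 55% in size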
Numbers without * were called inactive; ? = inconclusive; nt = no result shown; [ ] = dose if it differs, or a comment. Unless noted, calls follow the shape of the dose curve; as a rule, active = well fitted curve in the direction sought with a large enough effect; inconclusive = small, poorly fitted or top-dose-only effect, or another doubt; inactive = no such curve, though single readings can be large; an effect the other way counts as inactive or inconclusive. Potency is read from the fitted curve at half-maximal effect.

SMILES	Marburg entry inh	Lassa entry inh	Sm TGR block	RE007 growth inh	HCV inhibitor	FMDV antiviral	HCV confirm	HCV host tox
Cc1cccnc1-c1cccc2c1OC(CNC(=O)C(=O)c1ccccc1)C2 (stereo unspecified)	nt	nt	nt	nt	nt	-9.9%	nt	nt
CCN(CC)c1ccc(/C=N/NC(=O)c2ccoc2C)c(O)c1	nt	nt	18.2%	-19.1%	2.82µM*	-15.9%	7.05µM*	7.91µM*
CC(=O)Nc1ccc(S(=O)(=O)N2CCN=C2SCc2cccc(C)c2)cc1	-26.1%	?	0.4%	12.8%	?	?	nt	nt
CCCC(=O)NNc1c2ccccc2nc2ccccc12	23.4%	-0.4%	-4.1%	-4.8%	1.41µM*	-14.5%	0.56µM*	0.499µM*
Cc1cnc(NC(=O)CCCc2nc3ccccc3s2)s1	?	?	-19.1%	-2.3%	2.82µM*	13.2%	15.8µM*	-34.7%
O=C(O)c1cccc(Cn2c(Cl)c(/C=N/NC(=O)c3cccc(O)c3)sc2=O)c1	-3.8%[46.1 µM]	-16.2%	9.3%	-4.7%	10.7%	1.1%	nt	nt
CC(=O)Nc1ccc(NC2=C(Cl)C(=O)c3ccccc3C2=O)cc1	?	?	0.891µM*	5.6%	3.16µM*	28.2µM*	25µM*	22.3µM*
Cc1cc2oc(C(=O)Nc3c(C)n(C)n(-c4ccccc4)c3=O)cc(=O)c2cc1C	-16.5%[46.1 µM]	-8.4%[46.1 µM]	-0.9%	nt	nt	-12.0%	nt	nt
CN1C(=O)NC(=O)/C(=C/c2ccc(C(=O)O)cc2)C1=O	nt	nt	-29.4%	11.8%	3.9%	-9.4%	nt	nt
CC(C)Cc1ccc(C(C)C(=O)Nc2ccccc2O)cc1 (stereo unspecified)	?	?	-24.2%	8.6%	4.47µM*	?	4.45µM*	9.95µM*
CCOC(=O)CSc1nc2c(c(=O)[nH]c(=O)n2C)n1CCCc1ccccc1	-2.2%	18.2%	-9.7%	3.6%	-14.4%	-16.5%	nt	nt
CC(C)(C)C(=O)NC(=S)Nc1cccc(C(=O)O)c1	?	3.0%[46.1 µM]	14.8%	13.9%	-8.4%	-3.3%	nt	nt
Cc1cc(C(=O)NC2CC(C)(C)Cc3c2cnn3-c2ccccc2)n(C)n1 (stereo unspecified)	?	-2.0%	-23.9%	2.6%	-15.0%	?	nt	nt
Cc1cc(C)cc(NC(=O)c2nnn(Cc3cc(C)ccc3C)c2N)c1	nt	nt	-5.7%	-1.9%	?	?	11.2µM*	23.4%
COC(=O)C1=C(C)N(Cc2ccc(C)cc2)C(=O)/C1=C\c1ccc(O)c(OC)c1	?	?	?	9.8%	-6.0%	?	nt	nt
O=C(c1ccncc1)N1CCCC(N2CCN(c3cccc(C(F)(F)F)c3)CC2)C1 (stereo unspecified)	nt	nt	-18.1%	-18.6%	6.7%	-3.0%	nt	nt
CC(C)Oc1ccccc1/C=N/NC(=O)c1ccc(F)cc1	?	?	7.9%	2.0%	7.94µM*	-6.6%	?	-9.9%
CC1CN(C)C(C)CC1OC(=O)C(c1ccccc1)c1ccccc1 (stereo unspecified)	nt	nt	nt	-18.9%	?	-17.5%	25µM*	-21.8%
COC(=O)C1=C(C(=O)OC)[C@@H]2N(CC=C(C)C)c3ccccc3[C@@]23CCC(=O)N(Cc2cccc(C(F)(F)F)c2)C3=N1	-27.9%[14.2 µM]	?	nt	nt	nt	nt	nt	nt
O=S(=O)(c1ccccc1)c1nnn2c1nc(NC1CCN(Cc3ccccc3)CC1)c1ccccc12	nt	nt	1.8%	0.1%	8.91µM*	28.2%	14.1µM*	-11.3%
COc1ccc(N(C(=O)c2ccco2)S(=O)(=O)c2cccs2)cc1	-1.5%	-12.0%	?	14.2%	10.0%	20.7%	nt	nt
COc1ccc(-c2cc(C)no2)cc1S(=O)(=O)N1CCN(c2ccc([N+](=O)[O-])cc2)CC1	nt	nt	0.7%	7.0%	3.98µM*	-24.5%	8.87µM*	25µM*
CCOC(=O)c1c(-c2ccccc2)oc2ccc(O)cc12	nt	nt	?	0.8%	2.82µM*	-4.8%	14.1µM*	-30.4%
COc1ccc(-c2cc(C#N)nc(Oc3ccc(Cl)cc3)n2)cc1	?	?	-6.4%	2.6%	3.5%	-26.9%	nt	nt
COc1cc(C(=O)Nc2cccc(NC(=O)c3cccs3)c2)cc(OC)c1OC	nt	nt	3.6%	-19.5%	?	10.9%	12.5µM*	72.1%
SMILES	Marburg entry inh	Lassa entry inh	Sm TGR block	RE007 growth inh	HCV inhibitor	FMDV antiviral	HCV confirm	HCV host tox
c1ccc(-c2nn3c(Cn4nnc5ccccc54)nnc3s2)nc1	19.0%	6.3%	5.4%	-12.3%	-31.0%	1.2%	nt	nt
O=C1/C(=C/c2ccccc2)C[C@@]2(O)[C@H]3Cc4ccc(O)c5c4[C@@]2(CCN3CC2CC2)C1O5 (stereo partly specified)	nt	nt	nt	-10.4%	3.16µM*	10µM*	6.28µM*	9.95µM*
Oc1c(N=Nc2ccccn2)ccc2ccccc12	3.98µM*	1.58µM*	-3.9%	17.8µM*	2.51µM*	-80.9%	17.7µM*	?
O=C(Nc1ccc(Cl)c(Cl)c1)Nc1nnc(CC2=CCCCC2)s1	nt	nt	-8.1%	-8.8%	2.82µM*	?	7.05µM*	7.91µM*
CC(C)(C)c1ccc(NS(=O)(=O)c2ccc(N)cc2)cc1	?	?	3.5%	7.0%	4.4%	26.9%	nt	nt
CC(=O)c1cccc(Nc2cc(C)nc3nc(Cc4ccccc4)nn23)c1	-1.5%[46.1 µM]	?	-2.8%	nt	nt	-23.5%	nt	nt
CC1=C(C)/C(=N/OC(=O)c2cccc([N+](=O)[O-])c2)C=CC1=O	?	-17.5%	11.2µM*	-19.9%	7.08µM*	?	31.5µM*	31.5µM*
COc1ccc(C(=O)N(Cc2cc3cccc(C)c3nc2N(C)C)CC2CCCO2)cc1 (stereo unspecified)	nt	nt	nt	nt	nt	-3.3%	nt	nt
CCCOc1ccc(N2C(=O)CC(N3CCN(CCN=CC4=C(O)CC(C)(C)CC4=O)CC3)C2=O)cc1 (stereo unspecified)	13.7%[46.1 µM]	1.0%	nt	?	10.6%	-4.5%	nt	nt
COc1ccc(NC(=O)CSc2nnc3scc(-c4ccc(Cl)cc4)n23)cc1	23.2%[46.1 µM]	-20.9%[46.1 µM]	4.6%	nt	nt	-17.1%	nt	nt
Cc1ccc(C)c(-c2cc(C(=O)Nc3cccc(C(=O)O)c3)c3ccccc3n2)c1	12.4%[46.1 µM]	18.6%	3.2%	4.0%	1.8%	21.0%	nt	nt
Cc1cc(C(=O)OCC(=O)N2CCN(C(=O)c3ccco3)CC2)c(C)n1-c1ccc(F)cc1	-8.5%	?	-4.0%	0.4%	-18.5%	0.0%	nt	nt
COc1cc(CCC(O)CC(=O)CCc2ccccc2)ccc1O (stereo unspecified)	nt	nt	-22.0%	10.8%	1.12µM*	-8.8%	-23.4%	33.0%
N=c1scc(-c2ccccc2)n1/N=C/c1ccco1	?	-18.6%	0.7%	nt	?	33.4%	25µM*	-29.6%
